# Measured values taken from article PMC4336329 (PLoS ONE, 2015).
# The campaign covered roughly 310,000 compounds. About 14,000 (4.5%) showed an effect of 50% or more. Effects have a minus sign here. The sample as a whole holds a higher share of strong results than the screen did.
# Biological target: human ether-à-go-go-related gene (hERG) potassium channel (human, UniProt Q12809)
# Experiment: primary screen, population patch clamp on CHO cells stably expressing hERG; higher = less effect of the substance
# 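Further: peak tail current of the secondary pulse compared with the same well before compound.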
# Chain of human ether-à-go-go-related gene (hERG) potassium channel (Q12809 whole entry, looked up): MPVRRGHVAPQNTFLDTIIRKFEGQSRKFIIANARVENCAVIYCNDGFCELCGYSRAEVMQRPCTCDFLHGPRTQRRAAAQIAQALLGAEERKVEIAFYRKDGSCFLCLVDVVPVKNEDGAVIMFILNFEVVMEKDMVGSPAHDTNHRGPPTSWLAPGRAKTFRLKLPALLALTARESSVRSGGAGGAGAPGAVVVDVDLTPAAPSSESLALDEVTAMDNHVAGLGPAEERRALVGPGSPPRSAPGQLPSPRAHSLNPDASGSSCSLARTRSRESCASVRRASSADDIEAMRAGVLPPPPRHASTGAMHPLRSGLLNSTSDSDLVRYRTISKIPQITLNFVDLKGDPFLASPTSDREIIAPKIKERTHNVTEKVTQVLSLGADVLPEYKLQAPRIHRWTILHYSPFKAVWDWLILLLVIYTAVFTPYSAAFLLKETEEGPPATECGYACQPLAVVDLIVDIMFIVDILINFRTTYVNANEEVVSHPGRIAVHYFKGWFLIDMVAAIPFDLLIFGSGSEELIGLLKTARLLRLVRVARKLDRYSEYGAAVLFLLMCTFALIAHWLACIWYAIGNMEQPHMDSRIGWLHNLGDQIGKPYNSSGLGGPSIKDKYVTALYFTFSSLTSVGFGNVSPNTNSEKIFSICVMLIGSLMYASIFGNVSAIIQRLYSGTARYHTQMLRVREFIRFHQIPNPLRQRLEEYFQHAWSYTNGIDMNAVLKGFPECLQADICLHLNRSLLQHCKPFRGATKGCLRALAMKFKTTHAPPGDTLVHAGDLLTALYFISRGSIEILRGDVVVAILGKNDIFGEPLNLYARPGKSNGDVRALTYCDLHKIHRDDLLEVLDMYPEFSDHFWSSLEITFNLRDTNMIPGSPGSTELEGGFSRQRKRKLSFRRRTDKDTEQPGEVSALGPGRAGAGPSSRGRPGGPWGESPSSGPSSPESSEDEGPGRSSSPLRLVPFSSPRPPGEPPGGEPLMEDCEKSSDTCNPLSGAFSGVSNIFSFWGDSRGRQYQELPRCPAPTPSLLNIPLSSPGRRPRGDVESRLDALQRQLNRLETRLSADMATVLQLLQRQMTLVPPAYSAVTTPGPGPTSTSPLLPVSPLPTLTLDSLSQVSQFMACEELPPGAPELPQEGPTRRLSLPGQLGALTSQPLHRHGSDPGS
row,Compound,"hERG current change (%, negative = inhibition) at 10uM [%]"
1,CC(CC(=O)Nc1ccccc1)n1ccnc1 (stereo not drawn),-5.07
2,CSCCC(NC(=O)COc1ccccc1)C(=O)N1CCN(c2ccccc2)CC1 (stereo not drawn),-51.9
3,O=C(NNC(=O)c1ccc(-n2cncn2)c([N+](=O)[O-])c1)c1ccccc1,9.34
4,Cc1ccc(-n2nc3c(N4CCC(C(=O)N5CCCCCC5)CC4)nnc(C)c3c2C)cc1,-68.7
5,CCOC(=O)c1c(-c2ccccc2)csc1NC(=O)c1cc(S(=O)(=O)N2CCOCC2)ccc1C,2.23
6,C=CCN1CC2(c3ccccc3)CN(CC=C)CC(c3ccccc3)(C1)C2=O,-19.3
7,Cc1ccc(S(=O)(=O)N2CCCCC2)cc1NC(=O)COC(=O)CNC(=O)c1cc(Cl)cc([N+](=O)[O-])c1,-51.4
8,CCc1cccc(NC(=O)CCSCCC(=O)Nc2cccc(CC)c2)c1,-9.75
9,Cc1cc(C)c(OCC(O)CN2CCN(C(=O)c3ccccc3)CC2)c(C)c1.O=C(O)C(=O)O (stereo not drawn),-46.4
10,COc1cccc(NC(=O)NCc2ccc(F)cc2)c1,-5.73
11,O=C(CCc1nnc(C2CCCCC2)o1)N1CCN(Cc2ccccc2)CC1,5.53
12,CCc1ccc(NC(=S)NCC2CCCN2CC)cc1 (stereo not drawn),-32.2
13,CC(=O)n1cc([C@H]2C=C(C(=O)N3CCOCC3)O[C@@H](OCc3ccc(CO)cc3)C2)c2ccccc21,-55.2
14,COc1ccc(C(=O)CN2CCN(S(=O)(=O)c3cccc([N+](=O)[O-])c3)CC2)cc1OC,-5.28
15,CC1(C)Cc2sc3c(=O)[nH]c(=S)[nH]c3c2CO1,16.6
16,Fc1ccc(C(CCNCc2cccs2)c2ccco2)cc1 (stereo not drawn),-66.8
17,Cc1nn(-c2ccccn2)c2c1C(c1ccncc1)C1=C(CC(C)(C)CC1=O)N2 (stereo not drawn),-50.8
18,O=C1C=C(/C=C/c2ccccc2)C[C@@H](c2ccc(F)cc2)C1,-59.7
19,CCN(CC(=O)NCc1cccs1)C(=O)c1ccccc1F,9.12
20,CCCn1c(NCc2ccccc2NS(=O)(=O)c2ccc(C)cc2)nc2ccccc21,6.84
21,O=C(/C=C/c1ccc(F)cc1)NCCCn1ccnc1,-31.9
22,CCOC(=O)C1CCCN(C2CC(=O)N(c3ccc(C(C)C)cc3)C2=O)C1 (stereo not drawn),-10
23,COc1cc(Br)cc(/C=C/c2ccc3cccc(O)c3n2)c1OC,11.4

row,Compound,"hERG current change (%, negative = inhibition) at 10uM [%]"
1,COc1cc(/C=N/NC(=O)c2cccc(NC(=O)c3ccccc3C)c2)ccc1O,-48.4
2,Cc1ccc(NC(=O)c2ccc(OCC3CCCO3)cc2)c(C)c1 (stereo not drawn),-9.65
3,COc1ccc(/C=C/CN2CCC(n3nccc3NC(=O)C3CC3)CC2)cc1,-72.7
4,Cc1ccc(C(=O)NC(=S)NCCCN2CCOCC2)cc1,-7.43
5,c1cc(CNCCc2ccc3c(c2)OCO3)ccn1,18.3
6,COc1ccccc1/C=C/CN1CCCC(CO)(CCc2ccccc2)C1 (stereo not drawn),-74.7
7,Cc1cc(-c2nnco2)c(C)n1-c1ccccc1,-1.71
8,COc1ccc(C(=O)NCc2ccc(N3CCN(C(=O)OC(C)(C)C)CC3)cc2)cc1,-12.7
9,COc1ccc(Cl)cc1NC(=O)CSc1nc2sccc2c(=O)[nH]1,25.2
10,O=C1CC2(CCCCC2)Oc2ccccc21,14.4
11,COc1ccc(CC(=O)N2CCc3ccccc3C2)cc1,3.67
12,O=C1Nc2ccc(Br)cc2C1(O)Cc1ccncc1 (stereo not drawn),-2.45
13,O=C1c2ccccc2C(O)(Cc2ccccc2)N1Cc1ccco1 (stereo not drawn),10.1
14,CC[C@@H](C)[C@H](NC(=O)Cc1c(C)c2cc3c(C)coc3c(C)c2oc1=O)C(=O)O,6.21
15,O=C(Cc1csc(NC(=O)c2ccccc2)n1)NO,8.93
16,c1ccc(Cn2nnnc2C(c2cccnc2)N2CCN(C3CCCCC3)CC2)cc1 (stereo not drawn),-24.9
17,CC(=O)N1CCN(CC(C)(C)NS(=O)(=O)c2ccc(C)cc2)CC1,7.76
18,COc1ccc(/C=C(\NC(=O)c2ccccc2)C(=O)NCCN2CCOCC2)cc1OC,23
19,COc1cc(OC)cc(-c2oc(=O)c3cc(OC)c(OC)cc3c2/C=C/c2ccc(F)cc2)c1,4.91
20,COc1ccc(Br)cc1S(=O)(=O)N(CC(=O)N1CCOCC1)c1ccccc1,-47
21,CCn1c(COc2cccc(OC)c2)nnc1SCC(=O)Nc1cccc(OC)c1,-41.1
22,O=C(NCCN1CCN(Cc2ccccc2Cl)CC1)Nc1ccccc1,-47.5
23,C/C(=N/Nc1ccnc2cc(Cl)ccc12)c1ccc(O)cc1,-6.2

row,Compound,"hERG current change (%, negative = inhibition) at 10uM [%]"
1,CCn1nc(C)cc1C(=O)N1CCCC(C(=O)c2ccc(Oc3ccccc3)cc2)C1 (stereo not drawn),-9.04
2,C=CCn1c(SCC(=O)O)nnc1-c1cccs1,0.617
3,Cc1cccc(Nc2ccc(S(=O)(=O)N3CCOCC3)cc2[N+](=O)[O-])c1,-30.2
4,O=C(CCSc1nc(-c2ccco2)cc(C(F)(F)F)n1)NCc1ccccn1,-22.5
5,Cc1ccc2c(c1)c1nnc(SCC(=O)Nc3cccc(Cl)c3C)nc1n2CC(=O)O,19.6
6,CC1CCN(c2ccc3nnc(CCC(=O)NCCCOC(C)C)n3n2)CC1,2.68
7,Cc1noc(C)c1S(=O)(=O)Nc1ccc(C(C)C)cc1,-17.6
8,COc1ccc(CN(C)C(=O)COC(=O)c2c(C)nn(-c3ccc(F)cc3)c2Cl)cc1,-71.1
9,N#CC(CCN1CCOCC1)(c1ccccc1)c1ccccc1,-20.8
10,Cc1noc(NS(=O)(=O)c2ccc(NC(=O)c3ccc(N(C)C)cc3)cc2)c1C,12.2
11,COC(=O)c1cc2c(=O)n3ccccc3nc2n(Cc2cccnc2)c1=N,-64
12,Cc1cc(Cn2nc(C(=O)NCc3cccc(Br)c3)cc2-c2ccccc2)on1,-20.3
13,Cc1ccc(F)cc1NC(=O)c1ccc(NS(=O)(=O)c2ccc(Br)s2)cc1,-70
14,COc1ccccc1NC(=O)Cn1cnc2c(cnn2-c2ccc(C)c(C)c2)c1=O,12.1
15,O=C(CCC(=O)Nc1ccccc1)NNC(=O)C(c1ccccc1)c1ccccc1,-0.585
16,Cc1ccc(S(=O)(=O)NCC(=O)N2CCN(c3ccc(F)cc3)CC2)cc1,-10.2
17,Cc1ccc(NC(=O)CN(C)C2CCCCC2)cc1Br.Cl,-28.8
18,CCc1nn2c(=O)cc(CSCC(=O)Nc3ccccc3F)nc2s1,11.3
19,O=C(Oc1ccc([N+](=O)[O-])cc1)N1CCC(N2CCCCC2)CC1,-65.4
20,Cc1cccc(NC(=S)NNC(=O)c2csc(C(C)C)c2)c1,2.52
21,Cc1nn(Cc2ccccc2)c(C)c1NC(=O)Cn1nc([N+](=O)[O-])c(Cl)c1C,-10.4
22,CC(C)CC(=O)Nc1c(C(=O)N2CCN(Cc3ccccc3)CC2)oc2ccccc12,-20.9
23,Cc1cc(C)n2[nH]c(=O)c(N=Nc3cccc(C(F)(F)F)c3)c2n1,-23.8

row,Compound,"hERG current change (%, negative = inhibition) at 10uM [%]"
1,O=S(=O)(c1cccc(-c2nnc(SCc3ccc(Cl)cc3)o2)c1)N1CCCCC1,10.7
2,COc1ccc(C(=O)CN2C(=O)NC3(CCCc4ccccc43)C2=O)cc1 (stereo not drawn),-36.2
3,CCOC(=O)CC1CCCCN1Cc1cn[nH]c1-c1ccc(F)cc1F (stereo not drawn),-64.8
4,CCO[C@H]1OC(C(=O)NCc2ccccc2)=C[C@@H](c2ccccc2)[C@@H]1CCCO,-19.6
5,COc1ccc2c(c1OC)C(=O)N(c1ncn[nH]1)C2,13.5
6,CCCCCCCCCCOC(=O)Cn1c(COc2ccccc2C)[n+](C)c2ccccc21.[Cl-],-72.5
7,O=C(CO/N=C/c1ccc(OC(F)F)cc1)NCc1ccco1,-51.8
8,COCc1ccc(CN2CCCC(CO)(Cc3cccc(Cl)c3)C2)o1 (stereo not drawn),-46.1
9,Cc1ccc(S(=O)(=O)N2CCN(Cc3cc(=O)n4ccccc4n3)CC2)c(C)c1,-80.6
10,Cc1ccc(C)c(NS(=O)(=O)c2ccc(OCC(=O)N3CCOCC3)cc2)c1,-7.34
11,Cc1noc(C)c1C(=O)N1CCN(C(=O)c2sc3cc(Cl)ccc3c2Cl)CC1,-47.4
12,CC(C)(C)OC(=O)N[C@@H](CCCCNC(=O)OCc1ccccc1)c1nnc([C@H](CCCCNC(=O)OCc2ccccc2)NC(=O)OC(C)(C)C)o1,-22.6
13,O=S(=O)(Cc1noc(-c2ccc(Cl)cc2)n1)Cc1ccco1,-4.77
14,O=C(Cc1ccccc1)Nc1ccccc1N1CCN(c2ccccc2)CC1,11.9
15,C=CCn1c(-c2ccc(Cl)cc2)c[nH]c1=S,19.4
16,COc1ccc(N2CCN(C(=O)CCC(=O)NNc3nc4ccccc4c4nc(C)nn34)CC2)cc1,-29.1
17,O=C(C1=C[C@@H](C2CCCCC2)C[C@@H](OCc2ccc(CO)cc2)O1)N1CCN(Cc2ccccc2)CC1,-25.4
18,CC(C)C(NC(=O)c1ccc2c(c1)OCO2)C(=O)N/N=C\c1ccco1 (stereo not drawn),2.3
19,Cc1cc(C)cc(NC(=O)N2CCC(NC(=O)c3ccc(F)cc3)CC2)c1,-35.5
20,Fc1ccccc1-c1csc(=Nc2cccnc2)n1CC1CCCO1 (stereo not drawn),-16.8
21,N#CCCN(CCC#N)C(=O)C1c2ccccc2Oc2ccccc21,14.4
